Where “and” joins values, the source holds several entries; their conditions need not be identical. Identical values can stand only once. Inconclusive results are not listed. Calls of active or inactive are those of the source. Rule for the calls, unless noted: active = hit-call score of the fitted dose curve at least 0.9, where 1 is the maximum; inconclusive = response in the unintended direction; inactive = score below 0.9.

For 14 molecules, outcome and AC50 results are on record in PubChem BioAssay (EPA / NIEHS).

Read-out in assay [1]: solute carrier (SLC22A6), SLC22A6 (gene 9356)
As to the kind of experiment: LTEA_HepaRG_SLC22A6: Life Technologies and Expression Analysis (LTEA) Assay for solute carrier (SLC22A6) using HepaRG (AID 2283653; active = hit-call score of the fitted dose curve at least 0.9, where 1 is the maximum; inactive = score below 0.9). The following applies: mRNA level, 48 h; actives raise or lower the signal. The method in brief: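 Differentiated human HepaRG cells were exposed for 48 h in serum-free induction medium to eight concentrations (top 100 uM, half-log steps, 0.5% DMSO), in duplicate. SLC22A6 mRNA was quantified by qRT-PCR, normalised to ACTB, GAPDH and POLR2A, and fitted bidirectionally against DMSO.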

Assay [2] in a line: Tanguay_ZF_120hpf_SWIM_legacy: (Legacy) Oregon State University Tanguay Lab 120 Hour Post-fertilization zebrafish Assay for Swim Bladder Malformation (AID 2283654).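 Note: swim bladder malformation in each larva scored yes or no under brightfield.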 The method in brief: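 Embryos lacking chorions were exposed individually and statically to test chemical from 6 to 120 hpf at 28C, with 0.64% DMSO as vehicle. At 120 hpf, swim bladder malformation was recorded as present or absent by brightfield microscopy.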

The nature of assay [3]: Tanguay_ZF_120hpf_TRUN_legacy: (Legacy) Oregon State University Tanguay Lab 120 Hour Post-fertilization zebrafish Assay for Truncated Body (AID 2283655). An outline of the steps:
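Tropical 5D wild-type embryos, dechorionated with pronase at 4 hpf, were placed singly in wells at 6 hpf and statically exposed at 28C until 120 hpf, final DMSO 0.64%. Truncated body was scored present/absent by brightfield microscopy.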

Read-out in assay [4]: solute carrier (SLC10A1), SLC10A1 (gene 6554)
As to the kind of experiment: LTEA_HepaRG_SLC10A1: Life Technologies and Expression Analysis (LTEA) Assay for solute carrier (SLC10A1) using HepaRG (AID 2283657; active = hit-call score of the fitted dose curve at least 0.9, where 1 is the maximum; inactive = score below 0.9). The following applies: mRNA level, 48 h; actives raise or lower the signal. An outline of the steps: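 Transcript levels were measured by qRT-PCR after human HepaRG cells received test chemical for 48 hours, up to 100 uM in half-log dilutions. Values come from bidirectional concentration-response fitting relative to 0.5% DMSO vehicle.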

Read-out in assay [5]: matrix metalloproteinase-1 (MMP1), MMP1 (gene 4312)
In words: LTEA_HepaRG_MMP1: Life Technologies and Expression Analysis (LTEA) Assay for matrix metalloproteinase-1 (MMP1) using HepaRG (AID 2283658; active = hit-call score of the fitted dose curve at least 0.9, where 1 is the maximum; inactive = score below 0.9). The conditions noted are these: mRNA level, 48 h; actives raise or lower the signal. An outline of the steps:
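Differentiated HepaRG cells, plated 48 h then switched to serum-free induction medium, were exposed in duplicate for 48 h to eight half-log concentrations up to 100 uM in 0.5% DMSO; MMP1 mRNA measured by qRT-PCR, normalized to ACTB, GAPDH, POLR2A.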

Read-out in assay [6]: ABC Transporter (ABCB1), ABCB1 (gene 5243)
As to the kind of experiment: CLD_ABCB1_6hr: CellzDirect (CLD) Gene Expression Assay for ABC Transporter (ABCB1) at 6 hours (AID 2283659).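 Note: hits raise ABCB1 transcript above the DMSO vehicle baseline.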 The method in brief:
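Primary human hepatocytes (two donor preparations) dosed daily for two days with chemicals at multiple concentrations, 0.2% DMSO vehicle; harvested 6 h post-dose. ABCB1 mRNA induction quantified by qNPA chemiluminescence; gain-of-signal fitted versus DMSO.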

Read-out in assay [7]: Broad substrate specificity ATP-binding cassette transporter ABCG2 (Homo sapiens) (UniProt Q9UNQ0)
In words: CLD_ABCG2_6hr: CellzDirect (CLD) Gene Expression Assay for ABC Transporter (ABCG2) at 6 hours (AID 2283660). The method in brief:
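Primary human hepatocytes dosed daily with chemicals at multiple concentrations (0.2% DMSO vehicle), harvested 6 h after dosing. ABCG2 mRNA induction read by quantitative nuclease protection assay (qNPA) chemiluminescence; gain of signal fitted against DMSO baseline.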

Read-out in assay [8]: xenobiotic metabolism (CYP1A1), CYP1A1 (gene 1543)
In words: CLD_CYP1A1_6hr: CellzDirect (CLD) Gene Expression Assay for xenobiotic metabolism (CYP1A1) at 6 hours (AID 2283661).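 For AC50: potency for transcript induction above DMSO vehicle baseline.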 The method in brief:
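Primary human hepatocytes from two donors, compound versus 0.2% DMSO vehicle. CYP1A1 mRNA measured 6 h after dosing by quantitative nuclease protection assay with chemiluminescent read-out; induction fitted relative to DMSO, cytotoxicity flagged by microscopy.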

The nature of assay [9]: Tanguay_ZF_120hpf_TR_legacy: (Legacy) Oregon State University Tanguay Lab 120 Hour Post-fertilization zebrafish Assay for Touch Response (AID 2283667). The method in brief:
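5D WT embryos; static exposure to 120 hpf, 28C, sealed/dark; DMSO 0.64% v/v final. TR scored present/absent; dead embryos excluded. Pos ctrl 5uM trimethyltin chloride.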

Read-out in assay [10]: sulfotransferase (SULT2A), SULT2A1 (gene 6822)
As to the kind of experiment: CLD_SULT2A_6hr: CellzDirect (CLD) Gene Expression Assay for sulfotransferase (SULT2A) at 6 hours (AID 2283669).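 Note: hits raise transcript level above the DMSO vehicle baseline.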 An outline of the steps:
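Primary human hepatocytes from two donor preparations were dosed daily with chemicals or 0.2% DMSO and harvested at 6 h. Transcript induction read by qNPA chemiluminescence, fitted for gain of signal relative to DMSO; morphology-based cytotoxicity annotated.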

Read-out in assay [11]: Cytochrome P450 (CYP24A1_1), CYP24A1 (gene 1591)
In words: LTEA_HepaRG_CYP24A1_1: Life Technologies and Expression Analysis (LTEA) Assay for Cytochrome P450 (CYP24A1_1) using HepaRG (AID 2283671; active = hit-call score of the fitted dose curve at least 0.9, where 1 is the maximum; inactive = score below 0.9). The following applies: mRNA level, 48 h; actives raise or lower the signal. The method in brief: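 In this test, gene induction or suppression of CYP24A1 in human HepaRG liver cells is measured by qRT-PCR after 48 h chemical treatment (eight concentrations, maximum 100 uM). Values are fitted bidirectionally relative to DMSO.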

Read-out in assay [12]: ABC Transporter (ABCB11), ABCB11 (gene 8647)
As to the kind of experiment: CLD_ABCB11_6hr: CellzDirect (CLD) Gene Expression Assay for ABC Transporter (ABCB11) at 6 hours (AID 2283675).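 Note: hits raise ABCB11 mRNA level so AC50 marks induction.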 An outline of the steps: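 Human primary hepatocytes (two donor preparations) given fresh chemical daily at multiple concentrations, vehicle 0.2% DMSO. ABCB11 mRNA induction measured 6 h after dosing by qNPA chemiluminescence versus DMSO; cytotoxicity annotated from morphology.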

Read-out in assay [13]: glucuronosyltransferase (UGT1A1), UGT1A1 (gene 54658)
In words: CLD_UGT1A1_6hr: CellzDirect (CLD) Gene Expression Assay for glucuronosyltransferase (UGT1A1) at 6 hours (AID 2283672). The method in brief:
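Primary human hepatocytes from two donor preparations, dosed with fresh solutions in 0.2% DMSO, harvested at 6 h. UGT1A1 mRNA measured by qNPA chemiluminescence; induction fitted upward versus DMSO.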

Assay [14] concerns Thyroperoxidase (TPO), gene 54314. In words: CCTE_Simmons_AUR_rTPO: CCTE's Amplex UltraRed Assay for Thyroperoxidase (TPO) Inhibition, Simmons Lab (AID 2283662).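 For AC50: potency for loss of signal meaning inhibition of peroxidase activity.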 An outline of the steps: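 Rat thyroid microsomes (5 ug protein) were incubated with test compound (8 concentrations, 5 nM–87.5 uM final, 0.5% DMSO), 25 uM Amplex UltraRed and 300 uM H2O2 in 200 mM phosphate buffer for 30 min at 37C in the dark; fluorescence read at 544/590 nm.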

Read-out in assay [15]: xenobiotic metabolism (CYP1A2), CYP1A2 (gene 1544)
In words: CLD_CYP1A2_6hr: CellzDirect (CLD) Gene Expression Assay for xenobiotic metabolism (CYP1A2) at 6 hours (AID 2283663).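 For AC50: potency is for induction meaning a rise in mRNA above DMSO.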 The method in brief:
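Primary human hepatocytes from two donor preparations, dosed daily with multiple concentrations in 0.2% DMSO and harvested at 6 h. CYP1A2 mRNA induction measured by chemiluminescent qNPA, gain of signal fitted against DMSO; cytotoxicity flagged morphologically.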

A short description of assay [16]: CCTE_Simmons_CellTiterGLO_HEK293T: Viability Assessment in CCTE's Assays for Thyroperoxidase (TPO) Inhibition, Simmons Lab (AID 2283665).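 For AC50: cells exposed to compound for 24 h before readout; actives reduce ATP signal below DMSO vehicle meaning cytotoxicity.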 An outline of the steps: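 Cytotoxicity counter-screen: human HEK293T cells in low-serum (1% FBS) medium receive test chemical, 5 nM to 87.5 uM final, for 24 h; ATP is quantified by luciferase luminescence.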
A general note: ATP-based viability assays read luminescence as a measure of living cells.

Read-out in assay [17]: ABC Transporter (ABCB11), ABCB11 (gene 8647)
In words: CLD_ABCB11_24hr: CellzDirect (CLD) Gene Expression Assay for ABC Transporter (ABCB11) at 24 hours (AID 2283674; active = hit-call score of the fitted dose curve at least 0.9, where 1 is the maximum; inactive = score below 0.9). An outline of the steps: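 Primary human hepatocytes were dosed daily for two days, with 0.2% DMSO vehicle. ABCB11 mRNA induction was measured at 24 hours by quantitative nuclease protection assay with chemiluminescence. Gain of signal was fitted relative to DMSO.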

Read-out in assay [18]: xenobiotic metabolism (CYP1A1), CYP1A1 (gene 1543)
As to the kind of experiment: CLD_CYP1A1_24hr: CellzDirect (CLD) Gene Expression Assay for xenobiotic metabolism (CYP1A1) at 24 hours (AID 2283673). An outline of the steps: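 Primary human hepatocytes dosed daily with fresh solutions in 0.2% DMSO vehicle. mRNA measured at 24 h by quantitative nuclease protection assay with chemiluminescence; gain-of-signal fit versus DMSO, with morphology-based cytotoxicity flags.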

Assay [19] can be described thus: Tanguay_ZF_120hpf_NC_legacy: (Legacy) Oregon State University Tanguay Lab 120 Hour Post-fertilization zebrafish Assay for Notochord and Tail Malformation (AID 2283656). The method in brief:
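Dechorionated 5D zebrafish, 1/well from 6 hpf; static exposure to 120 hpf, 28C, sealed, dark; final DMSO 0.64% v/v. NC scored binary (present/absent); dead embryos not scored. Fit vs DMSO baseline, gain direction.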

Broad substrate specificity ATP-binding cassette transporter ABCG2 (Homo sapiens), sequence (Q9UNQ0 whole entry, looked up): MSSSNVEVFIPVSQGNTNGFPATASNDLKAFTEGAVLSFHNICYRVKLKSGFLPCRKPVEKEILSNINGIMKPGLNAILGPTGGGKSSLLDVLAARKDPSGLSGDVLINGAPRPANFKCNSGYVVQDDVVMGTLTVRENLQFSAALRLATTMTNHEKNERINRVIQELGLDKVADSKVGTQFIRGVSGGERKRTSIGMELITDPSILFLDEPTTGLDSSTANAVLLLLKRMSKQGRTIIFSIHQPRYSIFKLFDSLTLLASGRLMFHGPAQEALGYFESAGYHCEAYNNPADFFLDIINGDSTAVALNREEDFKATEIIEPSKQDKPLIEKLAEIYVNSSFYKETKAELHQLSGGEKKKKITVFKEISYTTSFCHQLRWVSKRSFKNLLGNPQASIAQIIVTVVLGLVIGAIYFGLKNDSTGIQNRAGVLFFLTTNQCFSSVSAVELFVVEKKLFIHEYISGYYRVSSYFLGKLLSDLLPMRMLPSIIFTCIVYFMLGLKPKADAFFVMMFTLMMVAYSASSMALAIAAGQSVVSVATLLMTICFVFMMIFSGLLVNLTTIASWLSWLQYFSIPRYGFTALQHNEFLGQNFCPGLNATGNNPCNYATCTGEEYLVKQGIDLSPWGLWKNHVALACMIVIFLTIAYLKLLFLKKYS

Consider `CN=C=S`, for which the call in [1], in [2], in assay [3], in assay [4], in [5] and in [6] was inactive. For the same molecule, the result in [7], in assay [8], in [9], in [10], in assay [11] and in assay [12] was inactive.

`CCCCC(O)(Cn1cncn1)c1ccc(Cl)cc1Cl` (stereo not drawn): the result in assay [2], in [3], in [6], in assay [7], in [9] and in assay [13] was inactive.

As to `CCOc1nc(C(Cl)(Cl)Cl)ns1`, the outcome in [2], in assay [3], in assay [6], in [7], in [14] and in [15] was inactive. For the same molecule, the molecule was called inactive in [9] and in assay [12]. The AC50 (as a rule, the concentration at which the activity in the assay is half-maximal) in [16] is 82.9 µM (active) and 70.4 µM (active).

Turning to `Cc1cnc(C2=NC(C)(C(C)C)C(=O)N2)c(C(=O)O)c1` (stereo not drawn), the call in assay [2], in assay [3], in [6], in assay [7], in assay [14] and in assay [16] was inactive. The call in assay [9], in [10] and in assay [17] was inactive.

On to `N#CN=C1SCCN1Cc1ccc(Cl)nc1`, for which the molecule was classed as inactive in assay [2], in [3], in [6], in [7], in [9] and in assay [18].

Turning to `Nc1c(Cl)c(Cl)nc(C(=O)O)c1Cl`, the call in assay [1], in assay [4], in assay [5], in [6], in [7] and in assay [9] was inactive. Besides, the call in [11] and in [12] was inactive. Moreover, in [15], the AC50 is 33 µM (active).

With `CCOc1cc(C(C)(C)C)ccc1C1COC(c2c(F)cccc2F)=N1` (stereo not drawn), the call in [2], in assay [3], in [19], in assay [6], in assay [7] and in assay [8] was inactive. The molecule was classed as inactive in assay [15], in assay [9] and in [12]. In addition, the AC50 in assay [18] was 20 µM (active).

For `O=C1C2CC=CCC2C(=O)N1SC(Cl)(Cl)Cl` (stereo not drawn), the result in assay [2], in assay [3], in [6], in assay [7], in [9] and in [18] was inactive. The molecule was classed as inactive in [12].

Turning to `COc1cc(OC)nc(NC(=O)NS(=O)(=O)c2ncccc2OCC(F)(F)F)n1`, the molecule was classed as inactive in assay [2], in assay [3], in assay [19], in assay [15], in [9] and in [10]. In addition, the result in [17] and in assay [12] was inactive.

Consider `COP(=S)(OC)Oc1ccc([N+](=O)[O-])c(C)c1`, for which the molecule was called inactive in assay [2], in assay [3], in assay [19], in [6], in assay [16] and in assay [9]. For the same molecule, the call in assay [13] and in assay [12] was inactive. Further, the AC50 is 1.22 µM (active) in [8], 5.57 µM (active) in assay [14] and 3.34 µM (active) in assay [15].

Consider `COc1ccc(-c2ccccc2)cc1NNC(=O)OC(C)C`, for which the result in assay [2], in assay [3], in assay [19], in assay [6], in assay [7] and in [9] was inactive. Further, the call in [10] and in [12] was inactive. Moreover, the AC50 in [14] was 1.84 µM (active); in assay [16], 42.4 µM (active); in assay [18], 14.1 µM (active).

Regarding `Cc1nc(N(C)C)nc(OC(=O)N(C)C)c1C`, the outcome in [2], in assay [3], in assay [6], in assay [7], in [9] and in assay [13] was inactive. For the same molecule, the molecule was called inactive in assay [17] and in assay [12]. Moreover, the AC50 in assay [8] is 4.32 µM (active).

Consider `COC(=O)NS(=O)(=O)c1ccc(N)cc1`, for which the molecule was classed as inactive in assay [2], in [3], in [6], in assay [7], in assay [8] and in assay [9]. Further, the molecule was called inactive in assay [10], in [17] and in [12]. In addition, the figures for the AC50 in assay [14] and in [13] were 20.2 µM (active) and 20 µM (active), respectively.

Turning to `O=c1n(Cl)c(=O)n(Cl)c(=O)n1Cl`, the call in assay [2], in [3], in [19], in assay [7], in [16] and in [9] was inactive. Moreover, the call in assay [17] and in assay [12] was inactive. The AC50 in assay [14] is 22.5 µM (active); in [18] it was 3.97 µM (active).
